Measurements from PubChem BioAssay.
Activity calls are given as the source filed them.

Experiments:
Albumin (Bos taurus) = Albumin (Bos taurus) (UniProt P02769); experiment: bovine serum albumin binders on microarray, profiling panel, artefact control for SMM control protein annotation, biochemical, small-molecule microarray, Alexa647 label, 635/667 nm fluorescence (AID 1118); settings: BSA-A647 binding, fluorescence 635 nm, higher = more signal;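 also: score merges 667 nm emission intensity and signal-to-noise per printed compound spot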
Albumin (Bos taurus), sequence (P02769 whole entry, looked up): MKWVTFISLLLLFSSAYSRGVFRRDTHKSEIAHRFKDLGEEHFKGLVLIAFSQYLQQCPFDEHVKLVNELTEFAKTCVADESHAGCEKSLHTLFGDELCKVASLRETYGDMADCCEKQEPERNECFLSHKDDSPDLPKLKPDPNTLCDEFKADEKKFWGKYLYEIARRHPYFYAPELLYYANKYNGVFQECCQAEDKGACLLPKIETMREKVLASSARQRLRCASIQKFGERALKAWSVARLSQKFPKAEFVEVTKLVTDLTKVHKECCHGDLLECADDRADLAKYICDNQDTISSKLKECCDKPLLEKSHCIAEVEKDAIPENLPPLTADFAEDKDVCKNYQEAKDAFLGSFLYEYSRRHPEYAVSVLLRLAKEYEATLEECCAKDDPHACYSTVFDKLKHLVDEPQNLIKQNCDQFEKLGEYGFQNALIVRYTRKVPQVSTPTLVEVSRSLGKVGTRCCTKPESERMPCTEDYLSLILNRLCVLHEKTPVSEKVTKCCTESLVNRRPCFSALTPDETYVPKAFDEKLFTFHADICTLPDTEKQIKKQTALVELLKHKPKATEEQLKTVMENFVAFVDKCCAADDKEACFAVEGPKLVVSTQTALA

[1] = small-molecule microarray binders of probe aXIP, primary screen, biochemical, NeuroSMM set, 635/667 nm fluorescence (AID 1119); settings: higher = more signal, called active from +8 up or from −8 down;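 also: probe is the protein aXip251-270 applied at 1 µg/mL to compound-printed slides; binding of probe to printed compounds measured as 667 nm fluorescence plus signal to noise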
[2] = small-molecule binders of probe aNOTCH3, primary screen, biochemical, small-molecule microarray, 635/667 nm fluorescence (AID 1120); settings: higher = more signal;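 also: probe is a biotin-tagged antibody raised against NOTCH3 rather than NOTCH3 protein; score merges spot fluorescence near 667 nm with spot signal to noise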
[3] = small-molecule binders of probe aNOTCH2, primary screen, biochemical, small-molecule microarray, 635/667 nm fluorescence (AID 1121); settings: higher = more signal;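 also: score merges feature fluorescence read at 667 nm with its signal to noise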
[4] = biological target: Carbonic anhydrase 2 (Homo sapiens) (UniProt P00918); experiment: CAII small-molecule binders, profiling panel, biochemical, small-molecule microarray, Alexa647-labelled CAII (AID 1122); settings: CAII-A647 binding fluorescence, higher = more signal
[5] = COS7 lysate on small-molecule microarray, probe aHis, 635 nm (AID 1123); settings: COS7 cell lysate, fluorescence, higher = more signal;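 also: z-score combines 667nm fluorescence intensity with signal-to-noise per printed compound spot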
[6] = compound binding in COS7 lysate, probe aLAP1, primary screen, cell lysate, small-molecule microarray (AID 1124); settings: probe aLAP1, fluorescence, higher = more signal;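 also: lysate comes from COS7 cells expressing LAP1 and is applied at 0.3 µg/mL; score merges spot fluorescence near 667 nm with signal-to-noise over triplicate slides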
Sam68 (KHDRBS1) = experiment: Sam68 small-molecule binders, primary screen, biochemical, small-molecule microarray, 635 nm fluorescence (AID 1125); settings: small-molecule microarray binding, higher = more signal;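 also: score merges 667 nm channel intensity with signal to noise over triplicate slides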
[7] = tested on: Chordin-like protein 2 (CHRDL2); experiment: CHRDL2 small-molecule binders, primary screen, biochemical, small-molecule microarray, 635 nm fluorescence (AID 1126); settings: small-molecule microarray binding, fluorescence 635 nm; higher = more signal;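 also: printed compound slides probed with Chrdl2 protein at 4 µg/mL for 1 h at 4 C; score merges 667 nm emission intensity with signal to noise over three replicate slides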
[8] = biological target: Concanavalin-A (Canavalia ensiformis) (UniProt P02866); experiment: ConA small-molecule binders, primary screen, artefact control for SMM control protein annotation, biochemical, small-molecule microarray, Alexa647 label, 635 nm (AID 1127); settings: ConA-A647 binding fluorescence, higher = more signal;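 also: z combines 667 nm emission intensity with signal-to-noise across three replicate slides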
Concanavalin-A (Canavalia ensiformis), sequence (P02866 whole entry, looked up): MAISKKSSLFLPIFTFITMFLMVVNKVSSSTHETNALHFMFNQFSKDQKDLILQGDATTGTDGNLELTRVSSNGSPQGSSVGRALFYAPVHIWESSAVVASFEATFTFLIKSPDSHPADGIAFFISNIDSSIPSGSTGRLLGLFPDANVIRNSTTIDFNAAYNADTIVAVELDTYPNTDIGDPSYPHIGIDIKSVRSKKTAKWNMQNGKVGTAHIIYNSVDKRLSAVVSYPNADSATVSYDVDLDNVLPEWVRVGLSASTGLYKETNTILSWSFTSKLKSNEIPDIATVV

[9] = anti-His antibody binders, primary screen, artefact control for SMM control protein annotation, biochemical, small-molecule microarray, 635 nm fluorescence (AID 1128); settings: anti-His Alexa647 antibody binding, higher = more signal;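 also: score merges feature fluorescence with signal-to-noise for each printed compound spot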
[10] = tested on: Human papillomavirus type 1a E7 protein (residues 1-88); experiment: HPV1a E7 small-molecule binders, primary screen, biochemical, small-molecule microarray, residues 1-88, 635 nm (AID 1129); settings: small-molecule microarray binding, fluorescence 635 nm; higher = more signal
[11] = biological target: Focal adhesion kinase 1 (Homo sapiens) (UniProt Q05397); experiment: small-molecule microarray binders of FAK, primary screen, biochemical, 635/667 nm fluorescence, BSA, DTT (AID 1130); settings: PTK2 binding, 635 nm fluorescence, higher = more signal;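 also: composite of spot emission at 667 nm and signal to noise over triplicate slides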
Focal adhesion kinase 1 (Homo sapiens), sequence (Q05397 whole entry, looked up): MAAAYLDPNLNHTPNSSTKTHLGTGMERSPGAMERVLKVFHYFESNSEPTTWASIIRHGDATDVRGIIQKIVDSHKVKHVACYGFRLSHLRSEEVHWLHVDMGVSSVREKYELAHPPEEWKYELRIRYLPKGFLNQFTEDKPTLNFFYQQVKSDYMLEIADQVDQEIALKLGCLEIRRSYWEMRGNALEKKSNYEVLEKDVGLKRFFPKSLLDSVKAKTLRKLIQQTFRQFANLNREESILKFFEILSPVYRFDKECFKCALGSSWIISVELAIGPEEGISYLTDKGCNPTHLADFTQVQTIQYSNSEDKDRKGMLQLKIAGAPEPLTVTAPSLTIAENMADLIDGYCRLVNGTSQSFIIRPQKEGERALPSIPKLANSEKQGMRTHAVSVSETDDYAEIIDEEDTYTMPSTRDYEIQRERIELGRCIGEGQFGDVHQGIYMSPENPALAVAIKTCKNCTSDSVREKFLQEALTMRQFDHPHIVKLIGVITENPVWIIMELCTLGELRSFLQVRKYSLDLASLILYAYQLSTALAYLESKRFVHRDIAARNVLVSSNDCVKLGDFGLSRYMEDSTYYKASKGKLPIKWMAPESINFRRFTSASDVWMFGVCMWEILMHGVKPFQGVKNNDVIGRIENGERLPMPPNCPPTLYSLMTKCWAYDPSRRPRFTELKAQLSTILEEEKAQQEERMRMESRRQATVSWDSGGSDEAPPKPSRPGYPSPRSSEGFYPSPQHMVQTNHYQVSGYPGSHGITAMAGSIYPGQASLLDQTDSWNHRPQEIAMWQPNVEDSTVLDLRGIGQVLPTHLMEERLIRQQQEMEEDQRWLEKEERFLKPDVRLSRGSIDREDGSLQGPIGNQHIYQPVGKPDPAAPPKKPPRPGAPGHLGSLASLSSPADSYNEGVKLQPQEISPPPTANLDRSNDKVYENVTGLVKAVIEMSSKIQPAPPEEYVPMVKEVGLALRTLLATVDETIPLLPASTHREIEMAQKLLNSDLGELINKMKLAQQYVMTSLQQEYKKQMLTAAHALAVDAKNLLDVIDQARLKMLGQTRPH

[12] = tested on: Fibrinogen (Alexa647-labelled); experiment: fibrinogen binders on compound microarrays, profiling panel, artefact control for SMM control-protein annotation, biochemical, small-molecule microarray, 635/667 nm fluorescence (AID 1131); settings: fibrinogen-A647 binding fluorescence, higher = more signal;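 also: z-score merges 667 nm fluorescence with per-spot signal-to-noise over triplicate slides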
[13] = biological target: Follistatin (Homo sapiens) (UniProt P19883); experiment: follistatin binders on small-molecule microarrays, primary screen, biochemical, small-molecule microarray, 635/667 nm fluorescence (AID 1132); settings: FST binding, 635 nm fluorescence, higher = more signal
Follistatin (Homo sapiens), sequence (P19883 whole entry, looked up): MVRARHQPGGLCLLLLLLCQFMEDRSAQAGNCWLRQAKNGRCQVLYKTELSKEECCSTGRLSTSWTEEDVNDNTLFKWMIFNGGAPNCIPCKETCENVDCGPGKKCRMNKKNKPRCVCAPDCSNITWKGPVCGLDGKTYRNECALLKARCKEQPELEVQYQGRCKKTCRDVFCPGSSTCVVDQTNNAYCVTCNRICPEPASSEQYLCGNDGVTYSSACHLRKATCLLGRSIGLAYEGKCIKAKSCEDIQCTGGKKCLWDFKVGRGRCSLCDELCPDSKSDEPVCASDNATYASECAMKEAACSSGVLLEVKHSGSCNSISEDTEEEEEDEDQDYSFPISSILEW

[14] = biological target: Fibroblast growth factor 2 (Homo sapiens) (UniProt P09038); experiment: FGF2 binders on small-molecule microarrays, primary screen, biochemical, small-molecule microarray, 635/667 nm fluorescence (AID 1133); settings: small-molecule microarray binding, FGF2, fluorescence 635/667; higher = more signal
Fibroblast growth factor 2 (Homo sapiens), sequence (P09038 whole entry, looked up): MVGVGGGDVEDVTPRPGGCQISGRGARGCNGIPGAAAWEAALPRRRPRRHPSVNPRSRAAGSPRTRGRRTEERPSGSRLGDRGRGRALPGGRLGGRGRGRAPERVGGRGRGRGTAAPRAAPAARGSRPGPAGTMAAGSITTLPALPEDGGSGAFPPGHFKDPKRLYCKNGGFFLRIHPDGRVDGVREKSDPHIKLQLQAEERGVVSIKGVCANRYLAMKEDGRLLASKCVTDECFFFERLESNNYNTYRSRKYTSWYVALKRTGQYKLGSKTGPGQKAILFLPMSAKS

[15] = mitochondrial membrane potential change in A549 cells, profiling panel, cell-based, JC-1 fluorescence, basal, 24 h, 100 nL (AID 1138); settings: higher = more signal;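 also: A549 lung adenocarcinoma cells under basal conditions with no added stimulus; test concentration not given here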
Lefty1 = Lefty1 binders on small-molecule microarrays, primary screen, biochemical, small-molecule microarray, 635/667 nm fluorescence (AID 1139); settings: small-molecule microarray binding, fluorescence 635/667; higher = more signal
[16] = tested on: wheat germ agglutinin (Triticum aestivum), Alexa647-labelled; experiment: wheat germ agglutinin binders on compound microarrays, profiling panel, artefact control for SMM control-protein annotation, biochemical, small-molecule microarray, 635/667 nm fluorescence (AID 1140); settings: WGA-A647 binding, 635 nm fluorescence, higher = more signal;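 also: score merges 667 nm feature emission with signal to noise over triplicate slides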
[17] = biological target: Luciferin 4-monooxygenase (Photinus pyralis) (UniProt P08659); experiment: firefly luciferase enzyme inhibitors, primary screen, biochemical, luminescence, purified enzyme, 2006 set (AID 1141); settings: SteadyGlo luminescence, 30 min, higher = more signal, called active from +8 up or from −8 down;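 also: cell-free assay with purified firefly luciferase at 100 ng per well in PBS; test concentration not given here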
Luciferin 4-monooxygenase (Photinus pyralis), sequence (P08659 whole entry, looked up): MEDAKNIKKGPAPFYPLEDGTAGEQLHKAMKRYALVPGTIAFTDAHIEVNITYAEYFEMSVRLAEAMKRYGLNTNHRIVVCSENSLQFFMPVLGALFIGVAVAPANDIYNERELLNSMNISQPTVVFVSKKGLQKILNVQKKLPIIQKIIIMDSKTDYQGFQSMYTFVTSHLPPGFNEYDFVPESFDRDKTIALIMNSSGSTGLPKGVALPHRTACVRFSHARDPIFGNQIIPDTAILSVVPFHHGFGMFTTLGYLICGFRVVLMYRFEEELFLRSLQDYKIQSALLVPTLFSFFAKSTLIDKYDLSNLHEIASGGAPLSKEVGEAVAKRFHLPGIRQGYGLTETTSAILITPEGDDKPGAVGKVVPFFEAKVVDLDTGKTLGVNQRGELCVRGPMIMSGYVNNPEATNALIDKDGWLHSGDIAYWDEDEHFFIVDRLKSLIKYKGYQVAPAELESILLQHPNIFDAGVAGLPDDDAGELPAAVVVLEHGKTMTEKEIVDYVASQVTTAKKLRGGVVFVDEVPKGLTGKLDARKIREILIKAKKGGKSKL

Structure (SMILES) | composite z-score (Albumin (Bos taurus)) | composite Z-score [1] | composite z-score [2] | composite z-score [3] | composite z-score [4] | composite z-score [5] | composite z-score [6] | composite z-score (Sam68 (KHDRBS1)) | composite z-score [7] | composite z-score [8] | composite z-score [9] | composite z-score [10] | composite z-score [11] | composite z-score [12] | composite z-score [13] | composite z-score [14] | z-score [15] | composite z-score (Lefty1) | composite z-score [16] | z-score [17]
CCOC(=O)[C@H](CC(C)C)NC(=O)CCC1CC(OC(=O)NCCc2ccc(F)cc2)CC2(CCCC(COC(=O)NCc3cccc4ccccc34)O2)O1 (stereo not given in full) | 0.426 | -0.275 (inactive) | -0.235 | 0.12 | 0.276 | 0.96 | -0.138 | 0.695 | 0.282 | 0.873 | 0.229 | 0.982 | 0.2 | 0.279 | 1.27 | 0.634 | 0.755 | 0.774 | 0.0787 | 0.6 (inactive)
CC(C)[C@@H](OCc1ccccc1)[C@H](C)C=NO[C@@H](C)c1cn([C@H](CO)Cc2ccccc2)nn1 | 0.449 | -0.0527 (inactive) | 0.209 | -0.146 | -0.227 | -0.205 | -0.0074 | 0.706 | 0.191 | -0.36 | 0.08 | -0.147 | -0.0232 | -0.157 | -0.0854 | 0.346 | -1.02 | 0.249 | 0.0578 | -0.197 (inactive)
O=C1[C@H]2CCn3c(=O)n(-c4ccccc4)c(=O)n3[C@H]2[C@H](O)[C@@H]2O[C@H]12 | 0.0407 | -0.916 (inactive) | -0.177 | -0.0651 | 0.0463 | 0.178 | -0.34 | -0.319 | 0.37 | 0.218 | -0.0114 | 0.301 | -0.339 | 0.418 | -0.0705 | 0.127 | 0.718 | 0.278 | 0.465 | 0.0786 (inactive)
CN1CCc2nc(-c3ccccc3)c(-c3ccccc3)cc2C1 | 0.0013 | -0.341 (inactive) | -0.0343 | -0.115 | -0.132 | -0.0596 | -0.247 | -0.23 | 0.58 | 0.486 | 0.532 | 0.26 | 0.163 | 0.547 | 0.397 | 0.325 | 0.0181 | 0.256 | -0.0097 | -0.133 (inactive)
CCOC(=O)[C@H](CC(C)C)NC(=O)CCC1CC(OC(=O)NCc2ccc3c(c2)OCO3)CC2(CCCC(COC(=O)NCCc3ccccc3OC)O2)O1 (stereo not given in full) | 0.31 | 1.05 (inactive) | -0.0328 | -0.0633 | 0.127 | 0.754 | 0.0278 | 1.29 | 0.663 | 1.05 | 0.746 | 1.13 | 0.283 | 0.669 | 0.826 | 1.15 | -0.717 | 0.787 | 0.196 | 0.867 (inactive)
O=C1[C@H]2[C@H]3[C@H](O)[C@H](O)CC(=NOCc4ccccc4)[C@H]3CC[C@H]2C(=O)N1C1CCCCC1 | 0.487 | 0.447 (inactive) | -0.0744 | -0.14 | 0.505 | 0.596 | -0.438 | 0.734 | 0.318 | 0.921 | 0.992 | 0.944 | 0.041 | 1 | 0.28 | 0.479 | 0.436 | 0.355 | 0.971 | 0.18 (inactive)
